EBV LMP1 NFkB: EBV LMP1-driven NF-kappaB luciferase reporter inhibitors, primary screen, cell-based, luminescence, single point; LMP1-induced NF-kappaB luciferase reporter cells; inhibition, % at 12.5 µM; 0.69% of 350,000 active; in the data active means inhibition above about 41%; inconclusive means no clear call, values can overlap the other calls
MITF TRPM1 inh: inhibitors of MITF-dependent TRPM1 promoter reporter, primary screen, cell-based, SK-MEL-5, single point, luciferase; 0.83% of 330,000 active; SK-MEL-5 TRPM1 promoter luciferase, 24 h; inhibition, % at 12.5 µM;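 active means mean inhibition across replicates of 60% or more, whatever share of single replicates reaches that level; inconclusive means some that reach 60%, reason not given; inactive means mean inhibition across replicates below 60%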
EWS-Fli block: EWS/Fli-driven NR0B1 reporter inhibitors, primary screen, A673 cells, NR0B1 luciferase, luminescence, MLPCN library; viability-normalised; AID 651661, 2012; inhibition, % at 12.6 µM; 0.67% of 350,000 active;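 active means mean inhibition of at least 50% after viability correction, with every replicate also passing that limit; inconclusive means mean reaches 50% but only one of two replicates passes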;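 further: firefly luciferase signal divided by Alamar Blue viability fluorescence both relative to DMSO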
PGC1a acetyl inh: inhibitors of PGC1a acetylation signal, primary screen, cell-based, U2OS, AlphaScreen, inhibitor mode; inhibition, % at 15.6 µM; AlphaScreen anti-acetyl-lysine; with virally co-expressed GCN5 acetyltransferase; 0.17% of 350,000 active; AID 651687, 2012;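 active means every replicate shows inhibition of at least 40%; inconclusive means mean inhibition at least 40% but some replicate below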
PAX8 inh HTS: inhibitors of PAX8-driven TPO luciferase reporter, primary screen, RMG-I cells, single concentration; SteadyGlo, 24 h; inhibition, % at 12.6 µM; 1.2% of 360,000 active; AID 652154, 2013;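 active means mean replicate inhibition at least 60% with every replicate also reaching 60%; inconclusive means only one of the two criteria is met; inactive means mean below 60% and not all replicates reaching 60%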;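 further: luciferase light reporting Pax8 driven TPO promoter activity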
LGR2 inh: inhibitors of bursicon-induced LGR2 CRE-luciferase signal, primary screen, cell-based, HEK293, CRE-luciferase reporter, bursicon stimulation; bursicon-stimulated, 4 h; 0.35% of 380,000 active; Drosophila bursicon receptor LGR2 (rickets); inhibition, % at 9.99 µM;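 active means drop in luminescence signal, shown as inhibition above about 50% in the replicate tests, limit read from the data, passing the limit was not always enough; inconclusive means probably only some replicates passing the limit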;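 further: agonist challenge used bursicon conditioned medium at about half maximal strength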
A number is an active result; . = inactive; ? = inconclusive; / = not tested or not shown. Compounds with a hit are over-represented: about 2.2% of the library has one in this group of screens.

SMILES	EBV LMP1 NFkB	MITF TRPM1 inh	EWS-Fli block	PGC1a acetyl inh	PAX8 inh HTS	LGR2 inh
COC(=O)C1=CN(Cc2ccc(OC)c(OC)c2)C=C(C(=O)OC)C1c1cccc(O)c1	.	.	.	74	.	.
Cc1c(Nc2cc(Cl)c3nonc3c2[N+](=O)[O-])c(=O)n(-c2ccccc2)n1C	.	101.8	.	?	106.7	103.1
CC1CCN(Cc2c(C(=O)N/N=C/c3cc(Cl)ccc3O)nnn2-c2nonc2N)CC1	.	.	.	.	.	.
C[C@H]1CN([C@@H](C)CO)C(=O)c2cc(NC(=O)NC3CCCCC3)ccc2O[C@H]1CN(C)C(=O)Nc1ccc2c(c1)OCO2	/	/	.	.	.	.
CO[C@@H]1CN(C)C(=O)c2cc(NC(=O)c3ccccc3F)ccc2OC[C@@H](C)N(CC2CC2)C[C@@H]1C	/	/	.	.	78.9	.
CCC(=O)N1[C@H](CO)[C@H]2c3ccccc3N(C(=O)Nc3ccccc3Cl)C[C@H]21	/	/	.	.	.	.
C[C@@H]1CN([C@H](C)CO)C(=O)c2cc(NC(=O)Nc3ccc(C(F)(F)F)cc3)ccc2O[C@@H](C)CCCCO[C@@H]1CN(C)Cc1ccncc1	/	/	.	.	93	.
Cc1cc(C(=O)Nc2ccc3ccccc3c2)oc1C	.	.	.	.	.	.
Cc1ccc(C(=O)C[n+]2cc(-c3ccc(C)cc3)n3c2CCCCC3)cc1	.	76	/	.	/	/
Cc1ccc(S(=O)(=O)N[C@@H]2CC[C@H](CCNC(=O)C3CC3)O[C@@H]2CO)cc1	/	/	.	.	/	.
COc1ccc(CN2CCCC(N3CCN(c4cccc(Cl)c4)CC3)C2)cc1OC (centres undefined)	.	.	.	.	.	.
O=C(OCc1nc2ccccc2s1)[C@@H]1CCCN1S(=O)(=O)c1ccccc1F	76.8	.	/	.	/	/
C[C@@H]1CCCCO[C@@H](CN(C)Cc2ccc(C(F)(F)F)cc2)[C@@H](C)CN([C@@H](C)CO)C(=O)c2cc(NC(=O)CCC(F)(F)F)ccc2O1	/	/	.	.	71.6	.
CCCCn1c(=O)[nH]c(=O)c2c1nc(Cn1ncc(Cl)c(Cl)c1=O)n2CCC	.	92	.	/	97	.
COc1ccc(-c2cn(CC[C@@H]3CC[C@H](NC(=O)Cc4ccccn4)[C@H](CO)O3)nn2)cc1	/	/	.	.	90	.
O=C(Nc1ccc(N2CCN(C(=O)c3ccc(Cl)cc3)CC2)cc1)c1ccc2c(c1)OCCO2	.	73.3	/	.	/	.
C#CC(=O)N(c1ccc(OC)cc1OC)C(C(=O)NC1CCCC1)c1cccs1 (centres undefined)	.	101	61	95	93	97
COC(=O)CS(=O)(=O)c1nnc([C@H](Cc2ccccc2)NC(=O)OC(C)(C)C)o1	.	79	/	.	/	/
C[C@H](CO)N1C[C@H](C)[C@@H](CN(C)Cc2ccc(C(F)(F)F)cc2)Oc2ccc(NS(=O)(=O)c3ccc(F)cc3)cc2CC1=O	/	/	.	.	82.8	.
C[C@H]1CN([C@@H](C)CO)C(=O)c2cc(C#CCN(C)C)cnc2O[C@@H]1CN(C)C(=O)CN1CCOCC1	/	/	.	.	.	.
COc1ccc(CNc2nc3c(c(=O)n(Cc4ccc(Br)cc4)c(=O)n3C)n2C)cc1	.	.	/	.	84	/
C[C@H](CO)N1C[C@H](C)[C@H](CN(C)Cc2ccc(C(F)(F)F)cc2)Oc2ccc(NS(=O)(=O)c3cn(C)cn3)cc2CC1=O	/	/	.	.	.	.
O=C(Nc1nc(-c2ccccn2)cs1)c1cccc(S(=O)(=O)N2CCOCC2)c1	.	.	.	.	81	.
COc1ccc(S(=O)(=O)Nc2ccc3c(c2)C(=O)N([C@@H](C)CO)C[C@H](C)[C@@H](CN(C)S(=O)(=O)c2ccc(Cl)cc2)OCCCC[C@@H](C)O3)cc1	/	/	.	.	67.5	.
O=C(O)c1cccc(NC(=S)N/N=C/c2ccccn2)c1	.	63.1	.	/	.	71.8
CN(C)C(=O)C[C@H]1C[C@@H]2c3cc(NC(=O)Nc4ccc(C(F)(F)F)cc4)ccc3O[C@@H]2[C@@H](CO)O1	/	/	.	.	/	.
C[C@H](CO)N1C[C@H](C)[C@@H](CN(C)Cc2ccc(C(=O)Nc3ccccc3N)cc2)Oc2c(NS(=O)(=O)c3ccccc3)cccc2C1=O	/	/	.	.	.	.

Assay outcomes deposited in PubChem BioAssay by Broad Institute.
